High-throughput results: PubChem, several laboratories
PG9 Ab binder = binders of HIV-1 gp120 antibody PG9, primary screen, biochemical, TR-FRET. HIV-1 gp120 / PG9 antibody interaction. TR-FRET gp120-PG9 antibody binding. inhibition, % at 6.7 µM. actives 0.43% (n = 360,000); in the data active = inhibition above about 8.5%
V-ATPase pHluor = regulators of yeast V-ATPase proton pumping, primary screen, pHLuorin cytosolic pH fluorescence. S. cerevisiae. response, % at 10 µM. actives 0.37% (n = 350,000); in the data active = response mostly above about 7.3%, no sharp cut-off; inactive = mostly below about 5.4%; also: actives read high
NPR2 activator = human GC-B receptor activators, primary screen, HEK293 GC-B cells, cGMP TR-FRET, EC30 CNP. activation, % at 10 µM. 0% at EC30 CNP, 100% saturating CNP. AID 1920062, 2024. actives 0.11% (n = 370,000). Atrial natriuretic peptide receptor 2 (Homo sapiens), P20594;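 active = activation at 10 µM reaching about 35% in either raw or pattern-adjusted values, limit read from the data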
GC-A act = GC-A stimulated cGMP production enhancers – HEK293 GC-A cells, cGMP TR-FRET, EC30 ANP, primary screen. Atrial natriuretic peptide receptor 1 (Homo sapiens), P16066. 0% at EC30 ANP, 100% saturating ANP. activation, % at 10 µM. actives 0.14% (n = 370,000); in the data active = activation above about 40%
Target sequence (P16066 whole entry, looked up): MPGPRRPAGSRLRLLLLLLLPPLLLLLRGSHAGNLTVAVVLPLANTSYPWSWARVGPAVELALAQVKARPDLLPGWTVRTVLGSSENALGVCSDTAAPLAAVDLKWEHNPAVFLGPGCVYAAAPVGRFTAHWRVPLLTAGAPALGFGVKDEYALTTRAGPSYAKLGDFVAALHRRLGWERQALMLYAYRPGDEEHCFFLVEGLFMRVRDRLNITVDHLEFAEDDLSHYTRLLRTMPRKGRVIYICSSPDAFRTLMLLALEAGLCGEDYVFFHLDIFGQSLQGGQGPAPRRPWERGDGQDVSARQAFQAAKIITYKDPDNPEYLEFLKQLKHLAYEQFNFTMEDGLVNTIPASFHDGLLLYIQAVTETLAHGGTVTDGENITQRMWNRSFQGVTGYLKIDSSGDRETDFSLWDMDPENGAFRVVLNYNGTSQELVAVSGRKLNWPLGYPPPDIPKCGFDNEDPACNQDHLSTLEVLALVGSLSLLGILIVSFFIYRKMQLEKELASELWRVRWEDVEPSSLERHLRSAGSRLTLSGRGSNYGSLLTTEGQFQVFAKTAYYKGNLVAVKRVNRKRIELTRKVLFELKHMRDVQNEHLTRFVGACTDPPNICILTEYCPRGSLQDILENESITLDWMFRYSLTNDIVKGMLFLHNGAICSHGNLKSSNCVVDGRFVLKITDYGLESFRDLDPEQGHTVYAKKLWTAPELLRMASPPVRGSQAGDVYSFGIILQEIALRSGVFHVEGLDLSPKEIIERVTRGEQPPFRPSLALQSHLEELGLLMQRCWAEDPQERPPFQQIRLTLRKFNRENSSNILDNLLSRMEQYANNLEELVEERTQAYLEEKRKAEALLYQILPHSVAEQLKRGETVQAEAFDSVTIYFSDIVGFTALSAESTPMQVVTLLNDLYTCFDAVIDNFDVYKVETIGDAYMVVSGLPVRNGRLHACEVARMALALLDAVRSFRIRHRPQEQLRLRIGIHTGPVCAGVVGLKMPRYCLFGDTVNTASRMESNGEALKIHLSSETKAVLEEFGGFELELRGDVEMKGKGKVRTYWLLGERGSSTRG
Rev-erbA mod = modulators of Rev-erb alpha DNA binding, primary screen, biochemical, FITC-DNA, fluorescence polarization, uHTS. AID 1259318, 2017. actives 0.79% (n = 370,000). activity, % at 10 µM. Rev-erbα–FITC-DNA binding, 90 min. Nuclear receptor subfamily 1 group D member 1 (Homo sapiens), P20393;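 active = activity above about 14%, limit read from the data; passing the limit was not always enough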;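 also: 0% = DMSO wells with 35 nM protein and 100% = DMSO wells with 750 nM protein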
Rev-erbA confirm = modulators of Rev-erb alpha DNA binding, confirmation, biochemical, FITC-DNA, fluorescence polarization, single point; shares compounds with Rev-erbA mod; 90 min; activation, % at 25 µM; actives 61% (n = 3,000); AID 1259319, 2017;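 active = activation at or above a set limit, or at least 3 SD above the negative control mean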;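 also: 0% = 35 nM protein with DMSO and 100% = 750 nM protein high control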
RORg counter = modulation of RORgamma DNA binding, dose response, counter-screen for Rev-erb alpha modulator project, biochemical, fluorescence polarization, FITC-DNA | IC50, µM | AID 1259320, 2017 | shares compounds with Rev-erbA mod | actives 8% (n = 910) | purified RORgamma protein-FITC-DNA binding;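 active = Compounds whose fitted half-maximal concentration for disrupting protein-DNA binding is below 10 micromolar; the record names Rev-erb in its text, so the target is in doubt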
* marks the source's active call; other numbers are inactive results; i = inactive; . = no result given. The list is not random: actives were taken first. Their share in the collection is about 1.6%.

SMILES	PG9 Ab binder	V-ATPase pHluor	NPR2 activator	GC-A act	Rev-erbA mod	Rev-erbA confirm	others
O=C(CSc1ccccc1)NC1CCCCN(Cc2cccc(Cl)c2)C1=O (stereo unspecified)	.	.	0.7	2.3	1.4	.
COC(=O)[C@]12C[C@H](CC(=O)NCc3cccs3)C(=O)N(Cc3ccc4c(c3)OCO4)C1=C[C@H](C(C)C)O[C@@H]2C1CC1	.	.	-14.0	-9.0	2.3	.
CC(C)CNC(=O)OCc1cn(Cc2cc(F)ccc2F)nn1	.	.	-1.2	3.1	0.7	.
COC(=O)[C@]12C[C@H](CC(=O)NCCCN3CCCC3=O)C(=O)N(CCC3=CCCCC3)C1=C[C@H](C(C)C)O[C@@H]2C1CC1	.	.	1.4	-1.0	1.3	.
COc1cc(-c2cc(C(=O)NCCc3ccc(S(N)(=O)=O)cc3)c3ccccc3n2)cc(OC)c1OC	1.9	2.0	0.7	1.9	-0.7	.
COC(=O)Cn1c(=NC(=O)c2cccc(OC)c2)sc2cc(OC)ccc21	0.0	3.2	16.1	15.4	31.0*	22.9*
COc1ccccc1OCCNC(=O)CCNC(=O)c1ccccc1OC	0.3	-2.1	0.1	1.4	-5.1	.
Cc1ccc(N(Cc2cc3ccc(C)cc3[nH]c2=O)S(=O)(=O)c2ccccc2)cc1	-1.4	3.8	3.7	1.7	33.6*	19.1*
CSc1ccc(SC2CN(Cc3ccc(C)cc3)S(=O)(=O)C2)cc1 (stereo unspecified)	1.8	.	1.9	0.0	25.0*	28.3*	RORg counter=>40
CCOc1ccccc1NC(=O)c1ccc2ccccc2c1	-1.8	0.3	-9.4	-8.1	-10.9	.
COC(=O)C[C@@H]1CC[C@H]2[C@H](COc3ccc(NC(=O)c4ccc(OC)cc4)cc3C(=O)N2C)O1	.	.	11.0	-2.4	-0.2	.
O=C(NCCCc1ccccc1)OC1CCC12CCC(c1ccccc1)CC2 (stereo unspecified)	.	.	3.4	7.1	5.0	.
Cc1ccc(Cn2nnc3c2-c2ccccc2S(=O)(=O)N(C(C)(C)C)C3)cc1	.	.	2.0	-1.8	7.4	.
O=C(/C=C\Nc1ccc(Cl)cn1)c1ccc(Br)cc1	-1.1	-2.2	-2.2	2.0	67.3*	10.2
Cc1cccc(-c2nnn3c2nc(NCCc2ccc(S(N)(=O)=O)cc2)c2ccccc23)c1	1.2	-6.8	16.4	26.1	78.3*	56.2*	RORg counter=i
COc1ccc2c(-c3ccccc3)cc(SC(C)C(N)=O)nc2c1 (stereo unspecified)	0.7	-1.0	-3.3	-5.9	19.1*	18.3*
C1COC(NC(C2CC2)C2CC2)=N1	-0.3	3.5	1.7	2.5	16.7*	-6.8
C=CCn1c(=NC(=O)c2ccco2)sc2cc(C(=O)OCC)ccc21	6.0	0.7	-0.2	5.5	29.1*	23.4*
O=S(=O)(CC1NCc2ccccc21)NC1CCCC1 (stereo unspecified)	.	.	-1.1	4.0	3.8	.
O=C(Nc1cccnc1Cl)c1cc(-c2ccc(Br)cc2)on1	2.8	0.4	-12.8	10.4	23.4*	-4.2
C#CCNC(=O)C[C@H]1C[C@@]2(C(=O)OC)C(=C[C@H](C3CCCC3)O[C@@H]2C)N(CCC2=CCCCC2)C1=O	.	.	-2.9	0.1	1.3	.
c1ccc(-c2c[nH]c3ccc(OCCN4CCOCC4)c(-c4ccccc4)c23)cc1	.	.	-4.4	-2.8	6.5	.
COCCn1c(=NC(=O)c2nc3ccccc3s2)sc2cc(S(C)(=O)=O)ccc21	-0.1	-1.4	3.7	8.2	88.8*	63.5*	RORg counter=>40
COc1cc(OC)cc(C(=O)Nc2nc3ccc(S(C)(=O)=O)cc3s2)c1	2.2	4.2	1.1	1.4	33.1*	21.3*
